In PubChem BioAssay (EPA / NIEHS):
Active and inactive are the calls of the source. Rule for the calls: active = hit-call score of the fitted dose curve at least 0.9, where 1 is the maximum; inactive = score below 0.9.

Key:
Details in all cases: mRNA level, 48 h; actives raise or lower the signal
CYP3A5 (gene 1577) = experiment: LTEA_HepaRG_CYP3A5: Life Technologies and Expression Analysis (LTEA) Assay for CYP3A5 using HepaRG (AID 2283493)
How it was run: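 Human HepaRG hepatic cells receive 48 h chemical treatment at eight concentrations (half-log steps from 100 uM) in 0.5% DMSO. Expression of CYP3A5 is quantified by Fluidigm qRT-PCR and normalized to three reference genes.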

[1] = read-out: Fatty Acid-Binding Protein 1 (FABP1), FABP1 (gene 2168); experiment: LTEA_HepaRG_FABP1: Life Technologies and Expression Analysis (LTEA) Assay for Fatty Acid-Binding Protein 1 (FABP1) using HepaRG (AID 2283494)
How it was run: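 qRT-PCR readout of FABP1 transcript (normalized to three housekeeping genes) after 48 h chemical exposure of HepaRG cells; eight concentrations, half-log steps, max 100 uM, 0.5% DMSO vehicle; gain or loss fitted relative to DMSO baseline.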

[2] = read-out: Cytochrome P450 4A22 (Homo sapiens) (UniProt Q5TCH4); experiment: LTEA_HepaRG_CYP4A22: Life Technologies and Expression Analysis (LTEA) Assay for Cytochrome P450 4A22 (CYP4A22) using HepaRG (AID 2283495)
How it was run: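 Readout is CYP4A22 transcript induction or loss, quantified by qRT-PCR and normalized to ACTB, GAPDH and POLR2A. Human HepaRG cells receive test chemicals for 48 h at eight half-log concentrations from 100 uM in 0.5% DMSO.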

[3] = read-out: Cytochrome P450 7A1 (Homo sapiens) (UniProt P22680); experiment: LTEA_HepaRG_CYP7A1: Life Technologies and Expression Analysis (LTEA) Assay for Cytochrome P450 7A1 (CYP7A1) using HepaRG (AID 2283496)
How it was run: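 HepaRG, 48 h exposure, 8-pt half-log series from 100 uM, 0.5% DMSO vehicle, duplicates. Readout: TaqMan qRT-PCR mRNA vs three housekeeping genes; bidirectional curve fit against DMSO baseline.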

[4] = read-out: Glutathione S-Transferase (GSTA2), GSTA2 (gene 2939); experiment: LTEA_HepaRG_GSTA2: Life Technologies and Expression Analysis (LTEA) Assay for Glutathione S-Transferase (GSTA2) using HepaRG (AID 2283497)
How it was run: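 qRT-PCR readout of GSTA2 transcript, normalized to three housekeeping genes, fitted bidirectionally against 0.5% DMSO baseline. Differentiated HepaRG cells received compound for 48 h at 8 concentrations (top 100 uM, half-log steps).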

[5] = read-out: Glutamate-cysteine ligase catalytic (GCLC), GCLC (gene 2729); experiment: LTEA_HepaRG_GCLC: Life Technologies and Expression Analysis (LTEA) Assay for Glutamate-cysteine ligase catalytic (GCLC) using HepaRG (AID 2283498)
How it was run: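 HepaRG, 48 h exposure, 8-pt half-log series from 100 uM, 0.5% DMSO vehicle; TaqMan qRT-PCR for GCLC mRNA, housekeeping-normalized; bidirectional curve fit vs DMSO baseline.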

[6] = read-out: growth arrest and DNA damage 45 (GADD45G), GADD45G (gene 10912); experiment: LTEA_HepaRG_GADD45G: Life Technologies and Expression Analysis (LTEA) Assay for growth arrest and DNA damage 45 (GADD45G) using HepaRG (AID 2283499)
How it was run: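 Gain or loss of GADD45G mRNA, quantified by TaqMan qRT-PCR against three housekeeping genes, is fitted in both directions relative to 0.5% DMSO. Human HepaRG cultures receive test chemical for 48 h at up to 100 uM.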

[7] = read-out: Glutamate-cysteine ligase regulatory (GCLM), GCLM (gene 2730); experiment: LTEA_HepaRG_GCLM: Life Technologies and Expression Analysis (LTEA) Assay for Glutamate-cysteine ligase regulatory (GCLM) using HepaRG (AID 2283500)
How it was run: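 Endpoint is GCLM transcript level by qRT-PCR, normalized to three housekeeping genes, after 48 h chemical exposure of human HepaRG cells (0.5% DMSO vehicle, top 100 uM, half-log dilutions). Fitting was bidirectional relative to DMSO.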

[8] = read-out: Glutathione S-transferase M3 (GSTM3), GSTM3 (gene 2947); experiment: LTEA_HepaRG_GSTM3: Life Technologies and Expression Analysis (LTEA) Assay for Glutathione S-transferase M3 (GSTM3) using HepaRG (AID 2283501)
How it was run: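 HepaRG, plated 48 h, then serum-free induction medium; test chemical 48 h, duplicate; 100 uM top, half-log x8, 0.5% DMSO. Read-out: GSTM3 mRNA (TaqMan qRT-PCR, Fluidigm array). Bidirectional fit vs DMSO.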

[9] = read-out: Heat shock 70 kDa protein 1 (HSPA1A), gene 3303; experiment: LTEA_HepaRG_HSPA1A: Life Technologies and Expression Analysis (LTEA) Assay for Heat shock 70 kDa protein 1 (HSPA1A) using HepaRG (AID 2283502)
How it was run: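 Cells were plated and cultured for 48 h, then switched to serum-free induction medium. Chemicals were added at eight half-log concentrations up to 100 uM for 48 h. RNA was then isolated and HSPA1A measured by qRT-PCR with bidirectional curve fitting against DMSO.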

Measured: AC50

CCCCCCCC/C=C\CCCCCCCC(=O)OC[C@@H](O)[C@H]1OC[C@H](O)[C@H]1O
inactive: all assays above

CCCCC(CC)C(=O)OCCOCCOCCOC(=O)C(CC)CCCC (stereo unspecified)
inactive: all assays above

c1ccc2cc3ccccc3cc2c1
not listed: [2]
inactive: all other assays above

COCc1nnc(-c2ccc[n+]([O-])c2)n1-c1c(Cl)c(Cl)cc2[nH]c(=O)c(=O)[nH]c12
inactive: all assays above

CCc1ccc(O)c(C(C)(C)C)c1
inactive: all assays above

CCCCN1C(=O)[C@@H]([C@H](O)C2CCCCC2)NC(=O)C12CCN(Cc1ccc(Oc3ccc(C(=O)O)cc3)cc1)CC2
inactive: [7]
active: CYP3A5 (gene 1577) 1.9 µM | [1] 2.84 µM | [2] 3.35 µM | [3] 2.15 µM | [4] 2.39 µM | [5] 2.25 µM | [6] 4.63 µM | [8] 4.76 µM | [9] 1.8 µM

O=c1[nH]cnc2c1ncn2[C@H]1CC[C@@H](CO)O1
inactive: all assays above

CC(=O)c1ccccc1
inactive: all assays above

CCCCOC(=O)c1ccccc1
active: [1] 12.1 µM
inactive: all other assays above

OC(Cn1cncn1)(Cn1cncn1)c1ccc(F)cc1F
inactive: all assays above

CCCCCOC(C)=O
inactive: all assays above

NC(=O)NN=Cc1ccc([N+](=O)[O-])o1
active: [1] 25.7 µM | [3] 13.6 µM | [7] 9.92 µM
inactive: all other assays above

CCCOc1ccc(S(=O)(=O)N2CCN(CC)CC2)cc1-c1nc2c(CC)n(Cc3ccccn3)nc2c(=O)[nH]1
active: [1] 12.1 µM | [3] 4.07 µM | [6] 77.9 µM | [9] 25.3 µM
not listed: [2]
inactive: all other assays above

C[C@]12C=CC(=O)C=C1CC[C@H]1[C@@H]3C[C@@H](O)[C@](O)(C(=O)CO)[C@@]3(C)C[C@H](O)[C@@]12F
not listed: [2]
inactive: all other assays above

CCCCCCCCN(C)C
inactive: all assays above

O=C(NO)C1(NS(=O)(=O)c2ccc(Oc3ccc(F)cc3)cc2)CCOCC1
active: [1] 50 µM | [4] 83.5 µM | [6] 72.6 µM
not listed: [2]
inactive: all other assays above
